Where a name gives a salt, the structure may show the parent alone. ± gives the uncertainty stated by the source.

This test deals with Caenorhabditis elegans N2. Briefly: food intake (mean delta OD600 / animal over 72 h) with 50 uM loxapine co-treatment (OD600 units per animal); higher = more food eaten (less suppression of loxapine-induced hyperphagia). As to conditions: first compound 33 µM, loxapine concentration 50 µM. The procedure: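 C. elegans N2 adults (FUDR-sterilised, day 1) in 96-well plates fed gamma-irradiated bacteria. Each library drug (MedChemExpress FDA-approved library) at 33 uM was combined with loxapine at 50 uM. Food intake was measured as bacterial clearance: the change in OD600 from day 1 to 72 h, normalised per animal (mean over 14-21 wells of about 10-12 worms). Drugs flagged for bacterial lysis or sickness were excluded by the authors.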
Turning to `C[N+](C)(C)CCCCCCCCCC[N+](C)(C)C` [decamethonium (bromide)] + CN1CCN(C2=Nc3ccccc3Oc3ccc(Cl)cc32)CC1 [loxapine], the food intake amounted to 0.0222 ± 0.0054.

In the case of `C[C@]12CCC(=O)C(O)=C1CC[C@@H]1[C@@H]2CC[C@]2(C)C(=O)CC[C@@H]12` [formestane] + CN1CCN(C2=Nc3ccccc3Oc3ccc(Cl)cc32)CC1 [loxapine], the food intake turned out to be 0.0217 ± 0.0021.

For `COc1cc2c(cc1OC)C1CC(=O)C(CC(C)C)CN1CC2` (configuration not stated) [tetrabenazine] + CN1CCN(C2=Nc3ccccc3Oc3ccc(Cl)cc32)CC1 [loxapine], the food intake amounted to 0.0274 ± 0.017.

In the case of `Oc1cccc2cccnc12` [8-hydroxyquinoline] + CN1CCN(C2=Nc3ccccc3Oc3ccc(Cl)cc32)CC1 [loxapine], the food intake amounted to 0.0224 ± 0.0032.

For the molecule `Cc1ccc(O)cc1.Cc1cccc(O)c1.Cc1ccccc1O` [cresol] + CN1CCN(C2=Nc3ccccc3Oc3ccc(Cl)cc32)CC1 [loxapine], the food intake is 0.0212 ± 0.0037.

Consider `CCC1(c2cccc(O)c2)CCCCN(C)C1` (configuration not stated) [meptazinol (hydrochloride)] + CN1CCN(C2=Nc3ccccc3Oc3ccc(Cl)cc32)CC1 [loxapine], for which the food intake worked out at 0.0231 ± 0.0039.

As to `C=CCN1CC[C@]23c4c5ccc(O)c4O[C@H]2C(=O)CC[C@@]3(O)[C@H]1C5` [naloxone (hydrochloride)] + CN1CCN(C2=Nc3ccccc3Oc3ccc(Cl)cc32)CC1 [loxapine], the food intake is 0.0254 ± 0.0053.

For the molecule `O=C(N/N=C/c1ccc([N+](=O)[O-])o1)c1cc([N+](=O)[O-])cc([N+](=O)[O-])c1O` [nifursol] + CN1CCN(C2=Nc3ccccc3Oc3ccc(Cl)cc32)CC1 [loxapine], the food intake came out at 0.0249 ± 0.0032.

With `CCCCCCCCCCC(=O)O[C@H]1CC[C@H]2[C@@H]3CCC4=CC(=O)CC[C@]4(C)[C@H]3CC[C@]12C` [testosterone (undecanoate)] + CN1CCN(C2=Nc3ccccc3Oc3ccc(Cl)cc32)CC1 [loxapine], the food intake amounted to 0.0238 ± 0.0023.

Take `CN1[C@@H]2CC(O)C[C@H]1[C@@H]1O[C@@H]12` (some centres not stated) [scopine (hydrochloride)] + CN1CCN(C2=Nc3ccccc3Oc3ccc(Cl)cc32)CC1 [loxapine]: the food intake amounted to 0.00616 ± 0.012.

Take `COc1ccc(CN2CCNCC2)c(OC)c1OC` [trimetazidine (dihydrochloride)] + CN1CCN(C2=Nc3ccccc3Oc3ccc(Cl)cc32)CC1 [loxapine]: the food intake stood at 0.0224 ± 0.003.

As to `O=[N+]([O-])C(Br)(CO)CO` [bronopol] + CN1CCN(C2=Nc3ccccc3Oc3ccc(Cl)cc32)CC1 [loxapine], the food intake stood at 0.0259 ± 0.0077.

(Values after the supplement of paper PMC6288085.)
